About 83,000 compounds went through this panel and 20% of them were active in at least one assay; those are over-represented in the sample as a whole.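 48-hour exposure, single concentration, 96-well plates; percent growth endpoint where 0 means no net growth. Active: below 10.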 A number with no mark means an inactive call. Calls of active or inactive are those of the source.
Legend:
Experiment in all cases: NCI-60 one-dose screen, 48 h (100 = growth as untreated, 0 = no growth, -100 = all killed)
Details in all cases: 10 µM
NCI-H23 lung = test system: NCI-H23 lung
NCI-H226 lung = test system: NCI-H226 lung
HOP-62 NSCLC = test system: HOP-62 NSCLC
NCI-H522 lung = test system: NCI-H522 lung
A549/ATCC NSCLC = test system: A549/ATCC NSCLC
786-0 renal = test system: 786-0 renal
COLO 205 colon = test system: COLO 205 colon
NCI-H460 lung = test system: NCI-H460 lung
HOP-92 NSCLC = test system: HOP-92 NSCLC

Compound | growth (NCI-H23 lung) | growth (NCI-H226 lung) | growth (HOP-62 NSCLC) | growth (NCI-H522 lung) | growth (A549/ATCC NSCLC) | growth (786-0 renal) | growth (COLO 205 colon) | growth (NCI-H460 lung) | growth (HOP-92 NSCLC)
COc1cc2c(Nc3ccc(-c4ccc(N)cc4)cc3)ncnc2c(OC)c1OC | 70.6% | 78.6% | 85.9% | 48.6% | 29.2% | 48% | 19.8% |  | 
Cc1c2cnccc2c(C)c2c1oc1ccccc12 | 56.1% | 69.4% |  | 69.6% | 43% | 84.9% | 52.3% | 28.4% | 113%
COc1ccc(-c2nn(-c3cccc(Cl)c3)cc2-c2c(C#N)c(=O)n3[nH]c(-c4ccc(C)cc4)nc3c2C#N)cc1 | 75.3% | 57.5% |  | 20.5% | 50.5% | 3.78% (active) | 15.9% | 39.3% | 59.2%
CO[C@H]1CC(O[C@@H]2/C(C)=C/C[C@@H]3C[C@@H](C[C@]4(C=C[C@H](C)[C@@H](C5CCCCC5)O4)O3)OC(=O)[C@@H]3C=C(C)[C@@H](O)[C@H]4OC/C(=C\C=C\[C@@H]2C)[C@]43O)O[C@@H](C)C1O[C@H]1C[C@H](OC)[C@@H](O)[C@H](C)O1 (stereo partly drawn) | -63.7% (active) | -85.8% (active) |  |  | -79.7% (active) | -80.3% (active) | -64.7% (active) | -86.7% (active) | -82.9% (active)
CCn1c(CSc2nc3ccccc3c(=O)n2CCc2ccccc2)n[nH]c1=S | 65.6% | 78.1% |  | -5% (active) | 84.6% | 81.7% | 105% | 96.5% | 85.9%
COc1ccc(-c2nn(-c3cccc(Cl)c3)cc2-c2c(C#N)c(N)n(N)c(=O)c2C#N)cc1 | 66.9% | 66.5% |  | -46% (active) | 66.2% | 84.2% | 85.3% | 72.2% | 53.8%
Nc1cc(-c2ccc(Cl)cc2)nn1-c1nc2ccccc2nc1Cc1ccccc1 | 81.5% | 84.3% | 88.8% | 85.7% | 78% | 89.5% | 109% |  | 
CS(=O)(=O)c1nccc(-c2c(-c3cccc(OCCc4ccccc4)c3)nc3sccn23)n1 | 95.6% | 81.4% | 93% | 90.5% | 101% | 108% |  |  | 
CNC(=O)c1c(I)c(NC(C)=O)c(I)c(C(=O)O)c1I | 97.5% | 98.8% |  |  | 105% | 127% | 118% | 109% | 92.7%
COC(=O)C1OC1c1cc([N+](=O)[O-])ccc1OC (stereo not drawn) | 93% | 100% |  | 110% | 103% | 104% | 111% | 109% | 106%
N#Cc1c(-c2ccc(Cl)cc2)n(O)c2ccccc12 | -13.5% (active) | 75.7% |  | 10.7% | 26.9% | 8.19% (active) | 115% | 9.12% (active) | -8.45% (active)
O=C1c2c(c(=O)[nH]c3ccccc23)CCN1Cc1ccccc1 | 102% | 97.1% | 92.7% | 90.6% | 103% | 99.8% |  |  | 
C#CC(C)(O)[C@@H]1C[C@H](CC(=O)O)C1(C)C (stereo partly drawn) | 98% | 111% | 112% |  | 113% | 110% | 122% |  | 114%
COc1ccc(-c2nn(-c3cccc(Cl)c3)cc2-c2cc(-c3cccs3)[nH]c(=S)n2)cc1 | 15.7% | 58.9% |  | 46.5% | 39.7% | 38.4% | 52.4% | 43.8% | 94%
Nc1nc(-c2ccc(Cl)cc2)cc(-c2cc3ccccc3oc2=O)n1 | 92.5% | 88.9% | 84.7% |  | 103% | 95.7% | 100% |  | 
Cc1cc(O)ccc1C1=NN(c2ccc(S(C)(=O)=O)cc2)C(=O)CC1 | 32.9% | 93.3% |  | 2.39% (active) | 72.2% | 84.1% | 65.8% | 73.1% | 92.8%
COc1cc(-c2ccc(N=Nc3ccc4c(S(=O)(=O)O)ccc(N)c4c3O)c(OC)c2)ccc1N=Nc1ccc2c(S(=O)(=O)O)ccc(N)c2c1O | 101% | 102% | 85.9% | 105% | 106% | 120% | 95.7% |  | 
Cc1cn(-c2cc(F)cc(NC(=O)c3ccc(C)c(Nc4nccc(-c5cccnc5)n4)c3)c2)cn1 | 94.2% | -12.3% (active) |  | 11.5% | 19.3% | -6.06% (active) |  | 20.1% | -22% (active)
COc1ccc(-c2nn(-c3cccc(Cl)c3)cc2-c2c(C#N)c(=O)n3[nH]c(-c4ccccc4)nc3c2C#N)cc1 | 81.1% | 88% |  | 72.4% | 98.9% | 89.4% | 123% | 105% | 93.3%
N#CC1=CC2CN(Cc3ccccc3)C1C1C(=O)N(c3ccccc3)C(=O)C21 (stereo not drawn) | 88% | 97.7% |  | 106% | 95.5% | 102% | 98.2% | 101% | 108%
CCc1ccc(C2=NN(c3ccc(S(C)(=O)=O)cc3)C(=O)CC2)cc1 | -4.83% (active) | 69.1% |  | -1.27% (active) | 35.6% | 36.4% | 22.5% | 10.5% | 68.6%
Cc1nc2n(c(=O)c1CCN1CCC(c3noc4cc(F)ccc34)CC1)CCC[C@@H]2O | 92.1% | 99.6% |  |  | 99.3% | 107% |  | 105% | 97.9%
COc1ccc(Cl)cc1Nc1nc(C(F)(F)F)ccc1C(=O)N/N=C/c1ccc(Cl)cc1 | 64.1% | 52.1% | 44.8% | 31.6% |  | 13.6% | 18% |  | 25.7%
